# Experimental data reported in PubChem BioAssay AID1671202 (University of Kansas High Throughput Screening Laboratory, 2021).
# “And” between values parts separate entries of the source, which are not always exact repeats. Equal entries are not always repeated. About 6,900 (3.6%) of roughly 190,000 compounds were called active. Shown is part of a subset that was picked to be rich in actives. A number with no mark means an inactive call. Cut-off read from the data, not from the text of the source: active = inhibition above about 50%; inactive = the rest.
# Target: Huntingtin (Homo sapiens) (UniProt P42858)
# Assay: mutant huntingtin-calmodulin interaction inhibitors – biochemical, AlphaScreen, primary screen (AID 1671202);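 for inhibition: 0% = both proteins with DMSO and 100% = one protein alone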
# Settings: AlphaScreen His-mHTT/GST-CaM binding, luminescence; at 15 µM, hits give high values
# Huntingtin (Homo sapiens), sequence (P42858 whole entry, looked up, stated change not applied): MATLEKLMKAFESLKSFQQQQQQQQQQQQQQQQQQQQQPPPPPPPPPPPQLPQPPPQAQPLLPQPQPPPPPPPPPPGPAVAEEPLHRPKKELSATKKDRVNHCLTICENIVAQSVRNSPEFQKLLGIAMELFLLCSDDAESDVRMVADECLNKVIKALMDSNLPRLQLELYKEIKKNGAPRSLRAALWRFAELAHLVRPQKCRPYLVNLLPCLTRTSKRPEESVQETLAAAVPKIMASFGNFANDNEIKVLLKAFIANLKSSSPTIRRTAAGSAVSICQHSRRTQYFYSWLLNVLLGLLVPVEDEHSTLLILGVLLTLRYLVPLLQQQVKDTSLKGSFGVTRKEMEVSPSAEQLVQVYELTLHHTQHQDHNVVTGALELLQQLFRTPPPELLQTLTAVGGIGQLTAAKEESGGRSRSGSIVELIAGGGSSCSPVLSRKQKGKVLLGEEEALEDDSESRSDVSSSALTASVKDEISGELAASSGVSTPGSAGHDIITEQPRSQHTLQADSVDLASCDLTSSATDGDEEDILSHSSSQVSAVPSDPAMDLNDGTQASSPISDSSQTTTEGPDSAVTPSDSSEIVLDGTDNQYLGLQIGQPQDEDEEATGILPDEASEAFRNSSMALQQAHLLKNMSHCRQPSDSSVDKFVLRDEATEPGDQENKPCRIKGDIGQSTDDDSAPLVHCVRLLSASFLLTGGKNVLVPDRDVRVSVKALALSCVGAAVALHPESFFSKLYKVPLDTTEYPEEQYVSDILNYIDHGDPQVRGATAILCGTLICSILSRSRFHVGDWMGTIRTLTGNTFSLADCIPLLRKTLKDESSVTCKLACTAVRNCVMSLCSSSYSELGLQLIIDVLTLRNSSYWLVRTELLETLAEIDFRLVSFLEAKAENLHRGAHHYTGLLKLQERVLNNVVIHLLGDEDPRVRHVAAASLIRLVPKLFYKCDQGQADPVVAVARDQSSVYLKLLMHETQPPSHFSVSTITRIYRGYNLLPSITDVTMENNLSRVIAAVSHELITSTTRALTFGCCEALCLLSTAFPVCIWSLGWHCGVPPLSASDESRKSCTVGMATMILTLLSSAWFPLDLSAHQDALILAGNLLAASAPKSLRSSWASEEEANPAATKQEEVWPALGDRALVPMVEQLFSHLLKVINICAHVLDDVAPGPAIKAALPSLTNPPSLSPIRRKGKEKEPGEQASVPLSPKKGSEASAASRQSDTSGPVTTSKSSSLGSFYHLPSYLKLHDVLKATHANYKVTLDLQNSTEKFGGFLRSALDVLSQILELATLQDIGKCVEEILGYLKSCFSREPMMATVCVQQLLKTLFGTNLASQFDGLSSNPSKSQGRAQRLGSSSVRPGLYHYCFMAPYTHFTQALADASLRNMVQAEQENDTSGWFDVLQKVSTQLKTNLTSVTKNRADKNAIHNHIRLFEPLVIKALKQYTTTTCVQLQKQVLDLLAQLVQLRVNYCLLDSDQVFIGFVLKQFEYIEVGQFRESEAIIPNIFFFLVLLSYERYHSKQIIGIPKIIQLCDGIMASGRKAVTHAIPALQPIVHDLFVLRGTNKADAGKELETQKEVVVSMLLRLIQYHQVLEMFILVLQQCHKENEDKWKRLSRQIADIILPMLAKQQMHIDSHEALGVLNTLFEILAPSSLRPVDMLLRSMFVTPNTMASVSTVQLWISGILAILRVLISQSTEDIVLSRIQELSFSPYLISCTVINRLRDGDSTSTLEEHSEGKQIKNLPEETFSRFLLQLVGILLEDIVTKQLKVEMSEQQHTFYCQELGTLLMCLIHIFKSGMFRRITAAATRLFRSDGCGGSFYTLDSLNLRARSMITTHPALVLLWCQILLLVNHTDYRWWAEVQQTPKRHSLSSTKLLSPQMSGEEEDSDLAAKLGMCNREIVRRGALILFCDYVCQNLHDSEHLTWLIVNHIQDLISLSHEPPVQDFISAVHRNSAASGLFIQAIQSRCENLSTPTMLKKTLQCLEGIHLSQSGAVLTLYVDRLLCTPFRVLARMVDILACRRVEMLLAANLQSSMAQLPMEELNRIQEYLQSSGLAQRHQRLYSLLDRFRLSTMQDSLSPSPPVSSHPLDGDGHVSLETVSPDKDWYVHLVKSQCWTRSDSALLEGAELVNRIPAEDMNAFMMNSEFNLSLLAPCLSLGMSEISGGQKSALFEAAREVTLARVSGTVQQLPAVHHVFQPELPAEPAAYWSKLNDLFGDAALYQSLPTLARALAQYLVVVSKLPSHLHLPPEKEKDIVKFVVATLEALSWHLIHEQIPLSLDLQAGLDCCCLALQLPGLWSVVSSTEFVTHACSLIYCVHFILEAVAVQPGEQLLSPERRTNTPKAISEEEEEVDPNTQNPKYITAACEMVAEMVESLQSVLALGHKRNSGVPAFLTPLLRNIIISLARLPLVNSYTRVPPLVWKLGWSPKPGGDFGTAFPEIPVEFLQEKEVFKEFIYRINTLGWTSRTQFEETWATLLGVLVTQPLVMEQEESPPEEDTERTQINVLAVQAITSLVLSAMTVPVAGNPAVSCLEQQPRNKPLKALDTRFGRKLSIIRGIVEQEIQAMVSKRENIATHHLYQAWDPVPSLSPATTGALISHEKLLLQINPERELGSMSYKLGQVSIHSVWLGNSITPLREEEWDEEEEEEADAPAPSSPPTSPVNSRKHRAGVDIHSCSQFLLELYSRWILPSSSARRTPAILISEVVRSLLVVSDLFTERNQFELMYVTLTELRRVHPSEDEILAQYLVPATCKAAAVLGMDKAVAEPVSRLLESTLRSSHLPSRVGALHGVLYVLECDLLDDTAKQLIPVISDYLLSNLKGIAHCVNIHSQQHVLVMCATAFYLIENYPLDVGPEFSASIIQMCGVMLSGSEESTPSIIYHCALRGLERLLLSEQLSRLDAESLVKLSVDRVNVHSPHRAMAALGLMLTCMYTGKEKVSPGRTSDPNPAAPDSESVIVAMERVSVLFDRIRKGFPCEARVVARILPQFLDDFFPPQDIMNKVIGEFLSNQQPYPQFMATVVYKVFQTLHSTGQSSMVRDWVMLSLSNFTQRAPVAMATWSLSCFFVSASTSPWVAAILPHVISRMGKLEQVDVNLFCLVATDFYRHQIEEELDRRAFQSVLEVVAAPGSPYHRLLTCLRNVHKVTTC
row,SMILES,inhibition
1,CCN(CC)CC(O)COc1ccc(C23CC4CC(CC(C4)C2)C3)cc1 (centres undefined),98.6% (active)
2,O=C(Nc1ccc(N2CCCCC2)nc1)C1CC1,-1%
3,COc1cc(N2CN=c3s/c(=C\c4ccc([N+](=O)[O-])cc4)c(=O)n3C2)cc(OC)c1OC,49%
4,CCN(CC)S(=O)(=O)N(CC(=O)NC(C)(C)C)Cc1ccc(F)cc1,-4%
5,O=[N+]([O-])c1c(Cl)cc(Cl)c2nsnc12,88% (active)
6,O=C(C1COc2ccccc2O1)N1CC(c2nc(-c3cccc(C(F)(F)F)c3)no2)C1 (centres undefined),88.9% (active)
7,CC(C)N1COc2ccc3c(=O)c(-c4ccccc4)coc3c2C1,-2.5%
8,COc1ccc(CNC(=O)CN(c2ccc(I)cc2)S(C)(=O)=O)cc1,-4.2%
9,COc1ncccc1CNC(=O)c1cccs1,-2.2%
10,COc1cccc(C2CC(c3cccc(Cl)c3)n3nc(N)nc3N2)c1 (centres undefined),30.3%
11,Cc1cc(C)nc(SCC(=O)c2ccc(Cl)cc2)n1,1.3%
12,CCCNC(=O)C1CCN(c2nc3ccsc3c(=O)n2Cc2ccccc2)CC1,-1.4%
13,CCc1cccc(NS(=O)(=O)c2ccccc2[N+](=O)[O-])c1,10.6%
14,COc1ccc(/C=C2/C(=O)N(c3ccccc3)N=C2C)c(OC)c1,25%
15,C=C(C)CN(CC)Cc1cccc(OC)c1OC,-4.5%
16,O=[N+]([O-])C(=C1SCCS1)C(=C(Cl)Cl)N1CCCC1,62% (active)
17,CN(CC(=O)N1N=C(c2cccs2)CC1c1ccccc1F)C(=O)C1CCCC1 (centres undefined),23%
18,O=C(c1cccc(Cl)c1)N1CCN(Cc2ccccc2)CC1,4.6%
19,O=C(c1ccc(F)c(F)c1)N1CCc2[nH]cnc2C1c1ccccc1 (centres undefined),17.4%
20,O=C(N=c1sccn1CC(=O)N1CCCC1)c1ccccc1Cl,7%
21,Cn1cccc1/C=N/NC(=O)CCCCCCC(=O)N/N=C/c1cccn1C,inactive
22,COC(=O)C(C)Oc1ccc2c(c1)OC(=Cc1ccccc1C)C2=O (centres undefined),0.9%
23,COc1ccc(N2CCN(CC(O)COC34CC5CC(CC(C5)C3)C4)CC2)cc1 (centres undefined),27.7%
24,CCc1ccc(NC(=O)CN2C(=O)C(c3ccccc3)=NC23CCCCC3)cc1,-7.57%
25,O=S(=O)(c1cc(Br)ccc1Br)N1CCOCC1,-4%

row,SMILES,inhibition
1,Cc1ccc(-c2csc(/C(C#N)=C/c3ccc([N+](=O)[O-])cc3)n2)cc1,12.1%
2,Cc1ccc(S(=O)(=O)N2CCc3c(c(COc4ccccc4)nn3C)C2)cc1C,60.3% (active)
3,O=C(C1CCCC1)N1CCN(Cc2noc(-c3cccc4ccccc34)n2)CC1,19.3%
4,O=C(Cc1csc(NC(=O)c2ncccn2)n1)Nc1cccc2nsnc12,99.8% (active)
5,C=CCn1c(-c2ccccc2)csc1=Nc1ccc(O)cc1,69% (active)
6,CC1CCc2nn(CC(=O)Nc3ccccc3Cl)c(=O)cc2C1 (centres undefined),0.27%
7,Cc1ccc(CNC(=O)C2(C)CCCN(C(=O)CC(C)C)C2)cc1 (centres undefined),-7.13%
8,COCCCNC(=O)c1c(NC(=O)c2ccccc2Cl)sc2c1CCCC2,-17.4%
9,Cn1nccc1C(=O)N1CCC(c2nncn2-c2ccccc2)CC1,-1.38%
10,O=C(C=Cc1ccco1)NCC1COC2(CCCCC2)O1 (centres undefined),-5.5%
11,CC(=O)Nc1ccc(C(=O)N2CCN(c3cccc(Cl)c3)CC2)cc1,83.1% (active)
12,Cc1ccc(C(=O)N2CCc3sc(C(=O)NCc4ccco4)cc3C2)cc1,13.6%
13,O=C(C1CCCN(Cc2c[nH]c3ccccc23)C1)N1CCCCCC1 (centres undefined),11.1%
14,Cc1ccccc1Cc1c(C)nc2c(C(=O)NC3CCCCC3)cnn2c1C,3%
15,COc1ccc(C2C(C#N)=C(N)N(c3ccccc3[N+](=O)[O-])C3=C2C(=O)CCC3)cc1 (centres undefined),21%
16,CCC(NC(C)=O)c1cccc(Br)c1 (centres undefined),-3.8%
17,COc1cc(OC)c(C2Oc3ccccc3C3CC(c4cccs4)=NN32)cc1OC (centres undefined),52% (active)
18,Cc1ccccc1N1CCN(C(=O)Cc2cn(C)c3ncccc23)CC1,10.1%
19,N#C/C(=C\C=C\c1ccccc1)c1nc2ccccc2[nH]1,75% (active) and 58% (active)
20,Cc1ccc(C(=O)Nc2cc(-c3ccccn3)no2)cc1,1.2%
21,O=C(c1ccccn1)N1CCC2(C1)NCc1ccccc1NC2=NCc1ccccc1 (centres undefined),12.6%
22,COc1ccccc1N1CCN(C(=O)c2cc(-c3ccc(Cl)c(Cl)c3)on2)CC1,-3%
23,Cc1ccc(C)c(NC(=O)N2CCc3c(c(COCc4cccc(F)c4)nn3C)C2)c1,23.8%
24,COc1ccc(CCNc2nc(C)nc3sc(C)cc23)cc1OC,0%
25,COc1cccc(NC(=O)C2(c3ccccc3)CCOCC2)c1,1.7%

row,SMILES,inhibition
1,CN(C)c1ccc(Nc2nc(-c3ccc(Cl)cc3)cs2)cc1,57.2% (active)
2,Cc1ccc(C(=O)N2CCN(c3ccccc3)CC2)cc1,0.5%
3,Cc1ccc(N=Cc2ccc(Cl)cc2Cl)c(O)c1,12%
4,O=C(CN1C(=O)CCC1=O)N1CCC(Oc2nc3ccc(F)cc3s2)CC1,-3.4%
5,CCNc1nc(NCC)n2c(SCC(=O)c3ccc(C(C)(C)C)cc3)nnc2n1,-3%
6,COc1ccc(C2CC(c3ccc(C)cc3)Nc3nc(N)nn32)cc1 (centres undefined),11.1%
7,COc1ccc(C2=NN3COc4ccc(Cl)cc4C3C2)cc1 (centres undefined),27%
8,O=S1(=O)CC(N2CCN(Cc3ccccc3F)CC2)CN1Cc1cn(Cc2cccc(C(F)(F)F)c2)nn1 (centres undefined),6.8%
9,COc1ccc(N2C(=O)C3CCCN3C2c2cc(OC)c(OC)cc2OC)cc1 (centres undefined),-4.26%
10,O=C(c1cccs1)N1CCN(c2cc(-c3cccnc3)[nH]n2)CC1,-4.79%
11,N#CSc1ccc(NC(=O)c2ccc(-n3cnnn3)cc2)cc1,8.8%
12,CCN(CC)CCCNC(=O)c1c(O)c2cc(F)cc3c2n(c1=O)C(C)CC3 (centres undefined),98% (active)
13,CCC(=O)Nc1ccc(S(=O)(=O)N2CCN(C)c3ccccc32)cc1,-1.8%
14,COc1cccc(CN2CCc3nc(N4CCN(c5ccc(F)cc5)CC4)ncc3C2)c1,-4.69%
15,COC1=C(N2CCOCC2)C(=O)c2ccccc2C1=O,-2.9%
16,CN(C(=O)c1ccccn1)C1(C(=O)NC2CCCC2)CCCCC1,-4%
17,C=CCn1c(-c2ccc(Cl)cc2)csc1=Nc1c(C)n(C)n(-c2ccccc2)c1=O,66% (active)
18,CSc1ccc(Oc2cccc3c2S(=O)(=O)N([C@H](C)c2ccccc2)C[C@@H](COCc2ccccc2)O3)cc1C,-4.7%
19,COc1ccc(C(=O)Nc2cccc(NC(=O)c3ccc(Cl)cc3Cl)c2)cc1,4.1%
20,O=C(c1ccc(C(F)(F)F)cc1)N1CCC(=O)N([C@H](COCc2ccccc2)Cc2ccccc2)CC1,99.4% (active)
21,O=C(c1ncn[nH]1)N1CCN(Cc2ccccc2)CC1,90.3% (active)
22,CCCCN=C(C(=O)Nc1ccc(Cl)c(C(F)(F)F)c1)c1ccccc1NC(C)=O,0%
23,O=C(c1cccs1)N1CCN(C2=NN=C(c3ccccc3)CS2)CC1,86.5% (active)
24,CN(C)c1ccc(-c2ccc3nc(C(=O)N4CCCC4)cn3c2)cc1,97.2% (active)
25,CN(C)c1ncccc1NC(=O)c1ccc(C#N)cc1,4.1%

row,SMILES,inhibition
1,CC(=O)Nc1ccc(S(=O)(=O)N2CCN(C3CCCCCCC3)CC2)cc1,2%
2,Cc1cc(C(=O)NCCCn2ccnc2)ccc1[N+](=O)[O-],-2.3%
3,CCC(C)NC(=O)Cn1cnc2c(oc3ccccc32)c1=O (centres undefined),-6.1%
4,COc1ccc(OC)c(NC(=O)N2CCc3cn(CC(C)C)c4cccc(c34)C2)c1,69.3% (active)
5,Clc1ccc(-n2ncc3c(N4CCC5(CC4)OCCO5)ncnc32)cc1,7%
6,Cc1ccc(C(=O)NCCOc2cccc3cccnc23)cc1,9% and -2%
7,O=C(NCCc1ccc(Cl)cc1)c1cnn2c3c(cnc12)CCCC3,-0.73%
8,O=C(Nc1cccc(C(F)(F)F)c1)C(=O)c1c(O)[nH]c2ccccc12,10%
9,Cc1ccc(CNC(=O)C2(C)CCCN(S(=O)(=O)c3cc(C)c(C)cc3C)C2)cc1 (centres undefined),52.3% (active)
10,COc1ccccc1N1CCN(Cc2cc(OC)c3c(c2)OCO3)CC1,4.1%
11,CCOc1cccc2cc(C(=O)Nc3nnc(-c4csc(C)n4)o3)oc12,54.6% (active)
12,O=C1NC(c2cccc([N+](=O)[O-])c2)C(=C(O)c2ccc(Br)cc2)C1=O (centres undefined),7.7%
13,O=C(CC1COc2ccccc2NC1=O)Nc1ccc(C(F)(F)F)cc1 (centres undefined),-6.9%
14,CN(C)CCNC(=O)c1cc2n(n1)CCCN(Cc1cccc(F)c1)C2=O,-3.78%
15,Cc1cccc(C(=O)N2CCN(c3nc4ccccc4n(CC(C)C)c3=O)CC2)c1,-13.3%
16,CC(=O)N1CCN(c2nc3c(s2)CC(C(=O)NCCCN2CCC(C)CC2)CC3)CC1 (centres undefined),4.75%
17,COCOCCn1cc(CN2CCS(=O)(=O)N(Cc3ccc(-c4cccc(N(C)C)c4)cc3)C(CC(C)C)C2=O)nn1 (centres undefined),65.8% (active)
18,CC1CCN(c2ccc([N+](=O)[O-])c(SCCO)c2)CC1,24%
19,O=C(c1ccccc1)c1cc(S(=O)(=O)C(F)(F)F)ccc1[N+](=O)[O-],34%
20,CCOC(CNC(=O)c1ccc2c(c1)nc(C)n2-c1cc(Cl)ccc1OC)OCC,52% (active)
21,COCCCNC(=O)c1ccc2c(c1)ncn2-c1ccc(F)c(F)c1,9%
22,CCn1nccc1C(=O)N1CC2CC(NC(=O)c3cccs3)C1C2 (centres undefined),1.26%
23,COc1ccc(C(=O)N2CCCCC2CCN2CCCC2)cn1 (centres undefined),6.78%
24,CNC(=O)c1ccc2c(c1SC)C(=O)c1ccccc1C2=O,-3%
